This passage reports PXC50 results from ChEMBL document CHEMBL3988442, “University of Dundee, Small-Polar-MMV Screening Library” (2021).

In this test the target is T1, Methionyl-tRNA synthetase, putative (Leishmania donovani (strain BPK282A1)) (UniProt E9BF75).
T1 sequence (whole entry): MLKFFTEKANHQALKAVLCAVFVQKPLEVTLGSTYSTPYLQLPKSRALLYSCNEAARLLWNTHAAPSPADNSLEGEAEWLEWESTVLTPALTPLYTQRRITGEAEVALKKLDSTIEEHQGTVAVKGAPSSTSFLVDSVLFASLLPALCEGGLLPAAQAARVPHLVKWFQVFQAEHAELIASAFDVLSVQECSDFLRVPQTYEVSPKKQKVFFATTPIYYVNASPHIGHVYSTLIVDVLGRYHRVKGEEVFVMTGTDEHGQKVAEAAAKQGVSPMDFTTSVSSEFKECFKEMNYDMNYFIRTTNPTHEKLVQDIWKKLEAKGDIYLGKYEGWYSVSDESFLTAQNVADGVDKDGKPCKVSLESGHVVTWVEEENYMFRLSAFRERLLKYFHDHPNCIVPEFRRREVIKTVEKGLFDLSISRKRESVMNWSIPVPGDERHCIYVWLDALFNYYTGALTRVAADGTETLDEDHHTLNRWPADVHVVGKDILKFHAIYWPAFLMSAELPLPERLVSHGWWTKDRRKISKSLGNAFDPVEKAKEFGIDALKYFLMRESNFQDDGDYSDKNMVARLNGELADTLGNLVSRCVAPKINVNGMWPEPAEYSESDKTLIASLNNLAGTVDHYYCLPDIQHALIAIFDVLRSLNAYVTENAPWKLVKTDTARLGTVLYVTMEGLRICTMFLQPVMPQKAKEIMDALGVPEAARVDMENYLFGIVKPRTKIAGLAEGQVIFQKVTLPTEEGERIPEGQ
The experiment in a line: Leishmania donovani Methionine tRNA synthetase (LdMetRS):v7. Dose response assay. Set-up: conc 80 nM, time 150 minutes. The test is classed as functional.

Bounds are passed on as bounds.

Take `COC(=O)c1cnc(Nc2cccc(C(F)(F)F)c2)c(S(N)(=O)=O)c1`: the PXC50 is under 4 (MAX_EFFECT 3.50877193), under 4 (MAX_EFFECT 6.168224299) and under 4 (MAX_EFFECT 6.615776081).
In the case of `OCCNc1nc(Nc2cccc(OC(F)(F)F)c2)nc2ccsc12`, the PXC50 by setting is: (BOTTOM -3.252318024, HILLSLOPE 0.711277169, MAX_EFFECT 57.23140496, TOP 100.0) 4.23; (MAX_EFFECT 49.7098646) under 4; (MAX_EFFECT 49.77973568) under 4.
Take `NC(=O)c1cc(Nc2ncccc2S(N)(=O)=O)cc(C(F)(F)F)c1`: the PXC50 was under 4 (MAX_EFFECT 8.583690987), under 4 (MAX_EFFECT 8.863198459) and under 4 (MAX_EFFECT 9.501187648).
Consider `CN(C)CCNc1nc(Nc2ccc(F)c(F)c2)nc2c1cnn2C`, for which the PXC50 was 4.37 (BOTTOM 0.475518208, HILLSLOPE 0.90804468, MAX_EFFECT 68.49315068, TOP 100.0593914); 4.44 (BOTTOM 1.11826122, HILLSLOPE 1.149142478, MAX_EFFECT 65.47169811, TOP 85.8972695); 4.53 (BOTTOM 3.189178936, HILLSLOPE 1.201155954, MAX_EFFECT 69.44971537, TOP 84.11641449).
With `Cn1ncc2c(NCCn3cnnn3)nc(Nc3ccc(F)c(F)c3)nc21`, the PXC50 runs as follows: (BOTTOM 0.694813003, HILLSLOPE 0.766193094, MAX_EFFECT 55.16528926, TOP 100.0) 4.46; (MAX_EFFECT 43.90715667) under 4; (MAX_EFFECT 44.05286344) under 4.
Turning to `CC(CO)Nc1nc(Nc2ccc(F)c(F)c2)nc2c1cnn2C` (centres undefined), the PXC50 was found to be 4.83 (BOTTOM 2.552520772, HILLSLOPE 1.745088914, MAX_EFFECT 107.6446281, TOP 100.0); 5.16 (BOTTOM 8.006700064, HILLSLOPE 1.180035315, MAX_EFFECT 70.20872865, TOP 73.72941327); 4.9 (BOTTOM -2.864211308, HILLSLOPE 1.095022811, MAX_EFFECT 93.83259912, TOP 100.0).
Regarding `OCCNc1ccnc(Nc2cccc(F)c2)n1`, the PXC50 runs as follows: (MAX_EFFECT 29.67244701) under 4; (MAX_EFFECT 30.83700441) under 4; (MAX_EFFECT 32.02479339) under 4.
The molecule `NS(=O)(=O)c1cccnc1Nc1cccc(C(F)(F)F)c1` yielded a PXC50 (MAX_EFFECT 8.810572687) of under 4, a PXC50 (MAX_EFFECT 8.888888889) of under 4 and a PXC50 (MAX_EFFECT 15.90909091) of under 4.
Consider `O=C(N1CCOCC(O)C1)C1(c2ccc(Cl)cc2)CCC1` (centres undefined), for which the PXC50 reads like this: (MAX_EFFECT 0.0) under 4; (MAX_EFFECT -0.875656743) under 4; (MAX_EFFECT -1.449275362) under 4.
For the molecule `CCc1cccc(Nc2nc(NCCO)c3sccc3n2)c1`, the PXC50 is, setting by setting: (MAX_EFFECT 17.21470019) under 4; (MAX_EFFECT 27.31277533) under 4; (MAX_EFFECT 37.39669421) under 4.
As to `Cn1ncc2c(NCC3CCOC3)nc(Nc3ccc(F)c(F)c3)nc21` (centres undefined), the PXC50 is, setting by setting: (BOTTOM 0.0, HILLSLOPE 0.829006149, MAX_EFFECT 88.54961832, TOP 100.0) 4.89; (BOTTOM 5.170404417, HILLSLOPE 0.914601234, MAX_EFFECT 86.40350877, TOP 102.339634) 4.72; (BOTTOM -0.903989981, HILLSLOPE 0.887117975, MAX_EFFECT 86.41509434, TOP 97.82602818) 4.97.
Take `Cn1nc(Cn2ccnc2)c2c1CN(c1nccs1)C2`: the PXC50 worked out at 4.44 (BOTTOM 0.559364067, HILLSLOPE 0.919078395, MAX_EFFECT 71.42857143, TOP 99.25901822); 4.55 (BOTTOM -1.637231388, HILLSLOPE 0.873521348, MAX_EFFECT 76.08695652, TOP 100.0); 4.1 (BOTTOM -15.97247073, HILLSLOPE 2.274903325, MAX_EFFECT 57.26795096, TOP 100.0).
In the case of `COCCNc1cc(-c2ccccc2CCN)c2cc[nH]c2n1`, the PXC50 is, setting by setting: (BOTTOM -0.0153, HILLSLOPE 1.167622452, MAX_EFFECT 63.88888889, TOP 100.0) 4.2; (MAX_EFFECT 46.30872483) under 4; (MAX_EFFECT 46.96707106) under 4.
On to `COC1CCCCC1Nc1nc(Nc2ccc(F)c(F)c2)nc2c1cnn2C` (centres undefined), for which the PXC50 reads like this: (BOTTOM 6.09090205, HILLSLOPE 1.180798676, MAX_EFFECT 57.89473684, TOP 61.13511107) 4.92; (MAX_EFFECT 49.43396226) under 4; (MAX_EFFECT 49.87277354) under 4.
On to `Cn1ncc2c(NCCO)nc(Nc3ccccc3S(N)(=O)=O)nc21`, for which the PXC50 (MAX_EFFECT 2.127659574) was under 4, the PXC50 (MAX_EFFECT 3.652968037) is under 4 and the PXC50 (MAX_EFFECT 13.39622642) was under 4.
For `CN(CCO)c1nc(Nc2ccc(F)c(F)c2)nc2c1cnn2C`, the PXC50 is, setting by setting: (BOTTOM 0.0, HILLSLOPE 0.946216108, MAX_EFFECT 71.34724858, TOP 77.67704584) 5.71; (BOTTOM 6.419914674, HILLSLOPE 1.323004722, MAX_EFFECT 73.51598174, TOP 75.78870148) 5.35; (BOTTOM 11.43918674, HILLSLOPE 1.794336173, MAX_EFFECT 61.32075472, TOP 56.10925087) 5.63.
With `Cn1ncc2c(NCCCn3cnnc3)nc(Nc3ccc(F)c(F)c3)nc21`, the PXC50 (BOTTOM 1.83375179, HILLSLOPE 0.958532355, MAX_EFFECT 86.4608076, TOP 100.0) is 4.67; the PXC50 (BOTTOM -0.68283143, HILLSLOPE 0.850398367, MAX_EFFECT 82.59187621, TOP 94.39900943) was found to be 4.98; the PXC50 (BOTTOM -3.068523854, HILLSLOPE 0.793433763, MAX_EFFECT 81.54506438, TOP 111.1617786) turned out to be 4.55.
In the case of `C[C@H](CO)Nc1nc(Nc2ccc(F)c(F)c2)nc2c1cnn2C`, the PXC50 turned out to be 5.18 (BOTTOM 0.704945414, HILLSLOPE 0.848291247, MAX_EFFECT 90.56603774, TOP 99.28027428); 5.08 (BOTTOM -2.01884568, HILLSLOPE 0.856610715, MAX_EFFECT 86.93586698, TOP 98.70470885); 5.06 (BOTTOM -5.653457492, HILLSLOPE 0.743768618, MAX_EFFECT 93.13304721, TOP 109.1674954).
